# Only some compounds are listed: those with a hit (about 2.8% of all), similar ones and a draw of the others.
# SNCA expr inh – Primary qHTS assay for inhibitors of alpha-synuclein gene (SNCA) expression; HEK-293 SNCA-luciferase knock-in, luminescence, 24 h; Potency, µM (titrated, usually from 57.2 µM), for the others: at the highest dose activity change, negative = inhibition, actives largely listed as inhibitors; 140,000 compounds, 0.17% hits;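 note: potency is the fitted concentration of half-maximal effect; plate controls were DMSO cells for no effect and cell-free wells for full effect; nearly all actives have a fitted effect of over 45% in size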
# IP6K1 inhibitor – Primary qHTS assay for small molecule inhibitors of Inositol hexaphosphate kinase 1 (IP6K1); Inositol hexakisphosphate kinase 1 (Homo sapiens), Q92551; IP6K1 kinase, ADP-Glo luminescence, 2 h; hits give low values; activity change, % (series mostly up to about 58 µM); 140,000 compounds, 0.81% hits; AID 1645851, 2021; in the data active = activity change below about -25%; note: % is set by controls: 0 for no effect and ±100 for the full control effect
# Target sequence (Q92551 whole entry, looked up): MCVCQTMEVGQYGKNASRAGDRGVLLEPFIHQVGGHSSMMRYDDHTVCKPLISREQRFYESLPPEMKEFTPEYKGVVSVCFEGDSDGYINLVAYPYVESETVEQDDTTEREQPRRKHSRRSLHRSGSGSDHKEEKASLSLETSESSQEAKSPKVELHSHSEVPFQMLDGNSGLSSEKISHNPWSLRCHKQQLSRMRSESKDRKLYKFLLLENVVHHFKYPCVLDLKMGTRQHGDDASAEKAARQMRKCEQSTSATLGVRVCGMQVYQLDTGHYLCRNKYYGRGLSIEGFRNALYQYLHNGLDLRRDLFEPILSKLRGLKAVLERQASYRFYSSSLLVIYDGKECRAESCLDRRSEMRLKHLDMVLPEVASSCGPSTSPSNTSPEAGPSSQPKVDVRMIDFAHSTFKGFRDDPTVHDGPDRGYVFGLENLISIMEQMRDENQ
#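 ADP-Glo luminescence measures ADP made by human IP6K1 during a 2 h RT reaction with ATP/IP6 (mix at 1.3 mM/130 uM); top library doses 57.5 and 19.1 uM final.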
# KDM5B inhibitor – Primary screen for KDM5B Histone Demethylases FDH-coupled qHTS; Lysine-specific demethylase 5B (Homo sapiens), Q9UGL1; Potency, µM (titrated, usually from 57.7 µM), actives largely listed as inhibitors; 220,000 compounds, 2.6% hits; KDM5B demethylase, FDH-coupled NADH fluorescence (FDH is formaldehyde dehydrogenase); AID 1347165, 2019; note: potency is the fitted concentration of half-maximal effect; 0% is about no effect; nearly all actives have a fitted effect of over 70% in size
#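 Measured: NADH fluorescence change, 30 min, RT. System: KDM5BΔAP 200 nM final, H3K4me3 peptide, α-KG, Fe(II), ascorbate, NAD⁺ plus FDH, pH 7.5 HEPES. Compounds: titrated, 10 min pre-incubation with enzyme.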
# SNCA viab count – GF-AFC viability counterscreen for inhibitors of alpha-synuclein gene (SNCA) expression; HEK-293-SNCA-luc viability, GF-AFC fluorescence, 24 h; Potency, µM (highest dose often 57.1 µM), for the others: at the highest dose activity change, negative = cytotoxicity, usual class: cytotoxic; 150,000 compounds, 0.12% hits;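 note: potency is the fitted concentration of half-maximal effect; 0% = DMSO-treated cells and -100% = medium-only wells without cells; nearly all actives have a fitted effect of over 30% in size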
#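 HEK-293-SNCA-luc cells (1500/well) plated 24 h, then exposed 24 h to a dilution series; GF-AFC added 30 min at 37C, fluorescence 405/540 nm; normalised to medium-only and DMSO wells, Hill fit.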
# Numbers without * were called inactive; i = inactive; ? = inconclusive; / = no result shown; ! = not confirmed by another sample; [ ] = dose if it differs, or a comment. Unless noted, calls come from the whole dose curve; as a rule, active = well fitted curve in the direction sought with a large enough effect; inconclusive = small, poorly fitted or top-dose-only effect, or another doubt; inactive = no such curve, though single readings can be large; an effect the other way counts as inactive or inconclusive.
SMILES,SNCA expr inh,IP6K1 inhibitor,KDM5B inhibitor,SNCA viab count
COc1ccccc1-c1cnc(Nc2cccc(N[S+](C)(=O)[O-])c2)c2c1CCO2,?,30,25µM*,?
CCCCS(=O)(=O)N1CCCC2(C1)Nc1cccnc1NC2=NCc1ccccc1 (centres undefined),30%,3,28µM*,-9%
Cc1nn(-c2ccccc2)c(C)c1CN(C)S(=O)(=O)c1ccc(F)cc1,/,/,i,/
O=S(=O)(c1ccccc1)c1nc(-c2cccs2)oc1N1CCOCC1,/,/,i,/
O=C1c2ccccc2C(=O)c2c(Nc3ccc(CCO)cc3)ccc(O)c21,/,/,i,/
CNC(C)c1ccncc1 (centres undefined),-19%[87.6 µM],-1,16µM*,-12%[87.6 µM]
O=C1NCCN2CC3(CCN(C(=O)Nc4ccccc4F)CC3)CC12 (centres undefined),37%,-13,?,-1%
COc1cccc(NC(=O)c2ccc3c(c2)NC(C)(COCCN(C)C)CO3)c1 (centres undefined),13%[87.6 µM],-5,?,3%[87.6 µM]
O=C(NC[C@H]1Cn2c(-c3ccc4c(c3)OCO4)cnc2CO1)Nc1ccc(F)cc1,-30%[87.6 µM],-18,28µM*,-25%[87.6 µM]
CC(C)NC(=O)c1nc(-c2ccc(Cl)cc2Cl)c2cnccn12,-28%,-11,79µM*,0%
COc1ccc(-c2ccc(C(=O)NCc3ccc(F)cc3F)cc2)nn1,/,12,/,/
Cc1cc2cc(-c3c(C)noc3C)nc(NCc3cccc(F)c3)c2o1,?,6,i,-14%[87.6 µM]
O=[S+]1([O-])NC2(CCN(CC3CCCC3)CC2)COc2ccccc21,6%,15,79µM*,-8%
CCc1noc(-c2ccn3c(CNC(=O)CCc4ccccc4)nnc3c2)n1,-24%,-1,25µM*,2%
O=C(NCc1cccs1)c1nc(-c2cccc(C(F)(F)F)c2)c2cnccn12,-8%,4,16µM*,14%
Cc1ccc(C2c3cc(OCc4nc(C(=O)N5CCCC5)co4)ccc3CCN2C(=O)C2CC2)cc1 (centres undefined),-10%,0,i,-8%
COc1ccc(NC(=O)C2(C)CN(C)Cc3ccc(NCc4ccccc4)nc32)cc1 (centres undefined),3%[87.6 µM],5,32µM*,-3%[87.6 µM]
Cc1ccccc1-c1cnc2[nH]cc(CC(=O)Nc3ccccn3)c2c1,-15%[87.6 µM],-22,?,-17%[87.6 µM]
O=C(NCc1ccccc1)c1nc2sccn2c1-c1ccc(C(F)(F)F)cc1,?,11,/,-17%
COc1ccc(-c2cc(C(=O)NCC(C)C)c3c(C4CCNC4)nn(C)c3n2)cc1 (centres undefined),-24%,-4,79µM*,-8%
O=C(NCCC1=CCCCC1)C1CC(=O)N(c2n[nH]c3ccccc23)C1 (centres undefined),24%,-1,25µM*,7%
c1ccc(CCCc2noc(-c3ccc(N4CCOCC4)nc3)n2)cc1,103%,0,35µM*,-2%
CN(C)c1ncc2c(n1)C(C)(C(=O)Nc1ccncc1)CCC2 (centres undefined),-12%[87.6 µM],8,32µM*,5%[87.6 µM]
O=C(c1cc(-c2ccc(F)cc2)nc2ccccc12)N1CCC(Cc2nncn2CC2CC2)CC1,15%,1,28µM*,-14%
Cn1cc(C2c3ccccc3C(=O)N2CC(N)=O)c2ccccc21 (centres undefined),/,/,i,/
SMILES,SNCA expr inh,IP6K1 inhibitor,KDM5B inhibitor,SNCA viab count
COCCNC(=O)C1(C)CCCc2cnc(Nc3ccccc3)nc21 (centres undefined),-2%[87.6 µM],17,i,-15%[87.6 µM]
Cn1ncc2c(C(=O)NCC#N)cc(-c3ccc(C(F)(F)F)cc3)nc21,/,-13,/,/
Cc1ccccc1CN1CCc2nc(C(=O)Nc3ccccc3)oc2CC1,-2%[87.6 µM],0,28µM*,-10%[87.6 µM]
COc1cccc(-c2ccc(C(=O)N3CCC(NC(=O)Cc4cccc(Cl)c4)CC3)cc2)c1,-15%,10,/,-3%
COc1ccc2[nH]c(C[C@@H]3C[C@@H](C(C)C)[C@H](CNCc4ccccc4O)C=C3C)nc2n1,?,-10,i,?
CC1=C[C@@H](CN2CCC(C)CC2)[C@H](C(C)C)C[C@H]1Cc1nnc(-c2cccnc2)o1,4%[87.6 µM],-10,i,-28%[87.6 µM]
O=C(c1cccc(F)c1)N1CCCC(Cc2noc(-c3ccccc3)n2)C1 (centres undefined),?,6,i,3.5µM*
COc1ccc(-c2nc(-c3c(C)noc3C)cc3c2cc(-c2ccccc2)n3C)cn1,?,-10,28µM*,?
COc1ccc(-c2nc(-c3nnn4c3COC(c3ccc(Cl)cc3)C4)no2)c(OC)c1 (centres undefined),-25%,-4,?,1%
